# Results: PubChem BioAssay
# Active and inactive are the calls of the source.
# What was measured:
# [1] = test system: Human papillomavirus type 1a protein E7 (residues 44-93); experiment: HPV1a E7 fragment binders on microarrays, primary screen, biochemical, small-molecule microarray, residues 44-93, 635 nm fluorescence (AID 1108); conditions: small-molecule microarray binding, fluorescence 635 nm; higher = more signal;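 also: E7 fragment applied at 1 µg/mL in TBST for 1 h at 4 C; score combines spot fluorescence with its signal to noise ratio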
# [2] = modulators of HCV replicon luciferase signal, primary screen, HCV replication inhibitor project, Huh7 cells, luciferase reporter (AID 1109); conditions: 48 h, higher = more signal;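 also: huh7 hepatoma cells harbouring a luciferase neomycin HCV replicon reporter; luciferase luminescence as measure of HCV replicon replication; test concentration not given here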
# [3] = target: Left-right determination factor 2 (Homo sapiens) (UniProt O00292); experiment: LEFTY2 binders on small-molecule microarrays, primary screen, biochemical, small-molecule microarray, 635 nm fluorescence scan (AID 1110); conditions: LEFTY2 binding, higher = more signal
# [4] = target: Calmodulin-1 (Homo sapiens) (UniProt P0DP23); experiment: CALM1 binders on microarrays, EGTA buffer, profiling panel, biochemical, small-molecule microarray, Cy5-labelled CALM1 (AID 1111); conditions: Cy5-CALM1 binding fluorescence, higher = more signal;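 also: labelled calmodulin applied in Tris saline Tween buffer holding calcium plus EGTA and DTT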
# [5] = target: Calmodulin-1 (Homo sapiens) (UniProt P0DP23); experiment: calcium-bound CALM1 binders on microarrays, profiling panel, artefact control for SMM control-protein annotation, biochemical, small-molecule microarray, Cy5-labelled CALM1, plus calcium (AID 1112); conditions: Cy5-CALM1 binding fluorescence, higher = more signal;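 also: score merges spot fluorescence with signal to noise from triplicate slides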
# [6] = small-molecule microarray binders of probe aWnt5a, primary screen, biochemical, biotinylated probe, 635/667 nm fluorescence (AID 1113); conditions: higher = more signal;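 also: score merges 667 nm fluorescence intensity with signal-to-noise per printed feature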
# [7] = small-molecule microarray binders of probe aShh, primary screen, biochemical, biotinylated probe, 635/667 nm fluorescence (AID 1114); conditions: higher = more signal;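 also: probe is biotin-labelled aShh protein from a stem cell growth factor screen; measures binding of labelled protein to compounds printed on the slide; score merges feature fluorescence at 667 nm with signal-to-noise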
# [8] = small-molecule microarray binders of probe aNog, primary screen, biochemical, biotinylated probe, 635/667 nm fluorescence (AID 1115); conditions: higher = more signal;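 also: probe is biotinylated aNog protein used at 0.15 µg/mL for 1 h at 4 C; z-score combines 667 nm fluorescence of each spot with its signal to noise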
# [9] = target: Torsin-1A-interacting protein 1 (Homo sapiens) (UniProt Q5JTV8); experiment: LAP1 binders from COS7 cell lysate, primary screen, small-molecule microarray, 635/667 nm fluorescence (AID 1116); conditions: COS7-hLAP1 lysate binding, 635 nm fluorescence, higher = more signal
# [10] = target: Alpha-bungarotoxin (Bungarus multicinctus) (UniProt P60615); experiment: alpha-bungarotoxin binders on microarray, profiling panel, artefact control for SMM control protein annotation, biochemical, small-molecule microarray, Alexa647 label, 635/667 nm fluorescence (AID 1117); conditions: alpha-BTX-A647 binding fluorescence, higher = more signal
# Albumin (Bos taurus) = Albumin (Bos taurus) (UniProt P02769); experiment: bovine serum albumin binders on microarray, profiling panel, artefact control for SMM control protein annotation, biochemical, small-molecule microarray, Alexa647 label, 635/667 nm fluorescence (AID 1118); conditions: BSA-A647 binding, fluorescence 635 nm, higher = more signal;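 also: score merges 667 nm emission intensity and signal-to-noise per printed compound spot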
# [11] = small-molecule microarray binders of probe aXIP, primary screen, biochemical, NeuroSMM set, 635/667 nm fluorescence (AID 1119); conditions: higher = more signal, called active from +8 up or from −8 down;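 also: probe is the protein aXip251-270 applied at 1 µg/mL to compound-printed slides; binding of probe to printed compounds measured as 667 nm fluorescence plus signal to noise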
# [12] = small-molecule binders of probe aNOTCH3, primary screen, biochemical, small-molecule microarray, 635/667 nm fluorescence (AID 1120); conditions: higher = more signal;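 also: probe is a biotin-tagged antibody raised against NOTCH3 rather than NOTCH3 protein; score merges spot fluorescence near 667 nm with spot signal to noise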
# [13] = small-molecule binders of probe aNOTCH2, primary screen, biochemical, small-molecule microarray, 635/667 nm fluorescence (AID 1121); conditions: higher = more signal;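 also: score merges feature fluorescence read at 667 nm with its signal to noise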
# [14] = target: Carbonic anhydrase 2 (Homo sapiens) (UniProt P00918); experiment: CAII small-molecule binders, profiling panel, biochemical, small-molecule microarray, Alexa647-labelled CAII (AID 1122); conditions: CAII-A647 binding fluorescence, higher = more signal
# [15] = COS7 lysate on small-molecule microarray, probe aHis, 635 nm (AID 1123); conditions: COS7 cell lysate, fluorescence, higher = more signal;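 also: z-score combines 667nm fluorescence intensity with signal-to-noise per printed compound spot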
# [16] = compound binding in COS7 lysate, probe aLAP1, primary screen, cell lysate, small-molecule microarray (AID 1124); conditions: probe aLAP1, fluorescence, higher = more signal;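 also: lysate comes from COS7 cells expressing LAP1 and is applied at 0.3 µg/mL; score merges spot fluorescence near 667 nm with signal-to-noise over triplicate slides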
# Sam68 (KHDRBS1) = experiment: Sam68 small-molecule binders, primary screen, biochemical, small-molecule microarray, 635 nm fluorescence (AID 1125); conditions: small-molecule microarray binding, higher = more signal;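 also: score merges 667 nm channel intensity with signal to noise over triplicate slides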
# [17] = test system: Chordin-like protein 2 (CHRDL2); experiment: CHRDL2 small-molecule binders, primary screen, biochemical, small-molecule microarray, 635 nm fluorescence (AID 1126); conditions: small-molecule microarray binding, fluorescence 635 nm; higher = more signal;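 also: printed compound slides probed with Chrdl2 protein at 4 µg/mL for 1 h at 4 C; score merges 667 nm emission intensity with signal to noise over three replicate slides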
# [18] = target: Concanavalin-A (Canavalia ensiformis) (UniProt P02866); experiment: ConA small-molecule binders, primary screen, artefact control for SMM control protein annotation, biochemical, small-molecule microarray, Alexa647 label, 635 nm (AID 1127); conditions: ConA-A647 binding fluorescence, higher = more signal;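 also: z combines 667 nm emission intensity with signal-to-noise across three replicate slides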
# Concanavalin-A (Canavalia ensiformis), sequence (P02866 whole entry, looked up): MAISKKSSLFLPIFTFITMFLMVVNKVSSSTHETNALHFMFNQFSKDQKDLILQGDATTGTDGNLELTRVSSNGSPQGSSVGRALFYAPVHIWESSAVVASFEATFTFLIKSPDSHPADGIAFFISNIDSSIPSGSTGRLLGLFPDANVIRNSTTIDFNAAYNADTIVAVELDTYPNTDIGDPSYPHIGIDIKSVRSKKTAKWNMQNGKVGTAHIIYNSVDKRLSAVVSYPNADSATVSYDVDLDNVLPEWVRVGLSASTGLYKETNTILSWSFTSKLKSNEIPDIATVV
# Left-right determination factor 2 (Homo sapiens), sequence (O00292 whole entry, looked up): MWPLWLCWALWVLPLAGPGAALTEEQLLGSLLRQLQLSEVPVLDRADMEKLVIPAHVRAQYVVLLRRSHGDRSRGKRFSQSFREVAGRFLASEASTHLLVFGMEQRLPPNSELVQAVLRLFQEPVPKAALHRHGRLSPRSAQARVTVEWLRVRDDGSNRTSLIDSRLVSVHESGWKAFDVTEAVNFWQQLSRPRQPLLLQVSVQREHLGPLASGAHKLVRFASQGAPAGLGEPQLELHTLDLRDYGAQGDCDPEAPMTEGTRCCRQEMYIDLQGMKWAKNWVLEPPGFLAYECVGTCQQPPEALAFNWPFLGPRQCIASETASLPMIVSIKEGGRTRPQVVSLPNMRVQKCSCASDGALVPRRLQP
# Torsin-1A-interacting protein 1 (Homo sapiens), sequence (Q5JTV8 whole entry, looked up): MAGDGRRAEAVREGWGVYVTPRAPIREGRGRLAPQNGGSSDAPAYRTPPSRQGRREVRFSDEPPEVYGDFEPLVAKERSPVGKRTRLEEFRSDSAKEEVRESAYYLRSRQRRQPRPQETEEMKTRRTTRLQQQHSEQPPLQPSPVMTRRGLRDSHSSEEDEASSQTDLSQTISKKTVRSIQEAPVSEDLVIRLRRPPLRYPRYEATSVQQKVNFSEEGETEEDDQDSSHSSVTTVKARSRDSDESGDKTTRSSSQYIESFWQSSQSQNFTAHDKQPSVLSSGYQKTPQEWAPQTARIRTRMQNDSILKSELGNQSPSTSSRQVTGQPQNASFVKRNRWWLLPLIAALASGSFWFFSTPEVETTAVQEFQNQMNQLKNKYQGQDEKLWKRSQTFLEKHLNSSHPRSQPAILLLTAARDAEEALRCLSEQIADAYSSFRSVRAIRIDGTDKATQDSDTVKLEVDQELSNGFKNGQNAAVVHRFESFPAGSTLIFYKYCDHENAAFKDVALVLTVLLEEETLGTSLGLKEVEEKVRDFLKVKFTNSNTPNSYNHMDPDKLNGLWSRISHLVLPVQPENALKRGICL
# Albumin (Bos taurus), sequence (P02769 whole entry, looked up): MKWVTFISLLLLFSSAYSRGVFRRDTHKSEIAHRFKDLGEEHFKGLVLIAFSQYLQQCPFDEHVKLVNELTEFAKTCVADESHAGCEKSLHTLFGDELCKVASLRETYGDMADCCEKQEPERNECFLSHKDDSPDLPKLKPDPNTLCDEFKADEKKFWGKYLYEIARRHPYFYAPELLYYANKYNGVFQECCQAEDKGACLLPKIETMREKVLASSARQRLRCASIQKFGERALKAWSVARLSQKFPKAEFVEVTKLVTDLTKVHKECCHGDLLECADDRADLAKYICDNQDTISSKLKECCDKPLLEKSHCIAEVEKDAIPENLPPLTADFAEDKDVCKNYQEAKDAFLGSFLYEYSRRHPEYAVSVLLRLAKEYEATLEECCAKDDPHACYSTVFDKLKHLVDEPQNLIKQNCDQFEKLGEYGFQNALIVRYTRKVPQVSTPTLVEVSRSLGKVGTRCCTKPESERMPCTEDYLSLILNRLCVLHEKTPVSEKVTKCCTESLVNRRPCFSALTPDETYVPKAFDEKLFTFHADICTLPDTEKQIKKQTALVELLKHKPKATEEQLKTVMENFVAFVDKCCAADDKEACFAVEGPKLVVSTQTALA
# Alpha-bungarotoxin (Bungarus multicinctus), sequence (P60615 whole entry, looked up): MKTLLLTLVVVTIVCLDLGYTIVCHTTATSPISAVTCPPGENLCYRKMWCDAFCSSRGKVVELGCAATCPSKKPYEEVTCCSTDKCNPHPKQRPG
Structure (SMILES),composite z-score [1],z-score [2],composite z-score [3],composite z-score [4],composite z-score [5],composite z-score [6],composite z-score [7],composite z-score [8],composite z-score [9],composite z-score [10],composite z-score (Albumin (Bos taurus)),composite Z-score [11],composite z-score [12],composite z-score [13],composite z-score [14],composite z-score [15],composite z-score [16],composite z-score (Sam68 (KHDRBS1)),composite z-score [17],composite z-score [18]
CCOC(=O)C[C@H]1[C@H](OC(=O)c2cc3ccccc3oc2=O)[C@@H](NC(=O)Cc2ccc(OC)cc2)c2cc(OCCCO)ccc2N1C(=O)c1ccc2ccccc2n1,0.178,-0.664,0.774,-0.0597,-0.399,0.0257,-0.214,0.0023,0.514,0.26,-0.116,-0.431 (inactive),-0.152,-0.0666,0.353,0.303,0.096,0.206,0.583,0.0304
COc1ccc(CCNC(=O)[C@@]2(Sc3ccc(C)cc3)CC(=O)N(C3Cc4ccccc4C3)[C@@H]2c2ccc(CO)cc2)cc1,1.42,-3.04,1.25,1.07,0.616,0.0799,0.171,0.557,2.01,0.535,0.575,-0.413 (inactive),0.0522,0.0407,0.274,1.23,0.661,1.3,1.5,1.14
CO[C@]12C=C(Br)[C@@H](C[C@@H]1c1cccc(C)c1)[C@@]1(CO1)C2=O,0.194,-3.39,0.334,-0.426,-0.83,-0.247,-0.2,-0.0852,-0.373,-0.157,0.223,0.379 (inactive),-0.0311,-0.132,0.354,0.288,-0.071,0.189,0.306,0.123
COc1ccc(NC(=O)O[C@H]2[C@H](OC(=O)Nc3ccccc3)[C@@H](OC(=O)Nc3ccccc3)[C@@H](OC)O[C@@H]2CO)cc1,1.28,-3.04,0.298,1.41,-0.298,0.107,-0.0813,0.564,1.25,0.577,0.137,-0.275 (inactive),-0.0003,-0.0878,0.761,2.8,0.624,1.29,0.402,1.13
Cc1cc(C)cc(N2C(=O)CSC2c2cccc([N+](=O)[O-])c2)c1 (stereo not given),0.0826,-1.26,0.571,1.6,0.463,0.0873,0.0815,0.0373,0.516,1.7,0.892,0.027 (inactive),-0.0023,-0.124,0.621,1.94,0.798,1.3,0.052,1.19
CCCCC(=C=CC[C@@H](O)c1ccccc1OCCO)C[C@@H](O)COCc1ccccc1,0.0941,-1.45,-0.608,-0.275,-0.0639,0.384,-0.237,-0.124,0.694,1.02,0.338,-0.0202 (inactive),-0.281,-0.148,0.47,1.95,0.207,0.471,-0.893,-0.525
